Drawing on PubChem BioAssay (Tox21), this text covers Potency for 9 compounds.

SMILES strings stand for the structures. A number with no mark means an inactive call. Records with an inconclusive call do not appear. Calls of active or inactive are those of the source. Unless noted, calls come from the whole dose curve.

Test [1] in a line: Nuclear factor erythroid 2-related factor 2/antioxidant responsive element (Nrf2/ARE) small molecule agonists: qHTS cell viability counter screen in human keratinocytes (AID 1919968; active = well fitted curve in the direction sought with a large enough effect in the repeat runs; an effect the other way counts as inactive or inconclusive; note: nearly all actives have a fitted effect of over 55% in size; note: potency is the fitted concentration of half-maximal effect). A digest of the protocol:
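In human HaCaT keratinocytes stably expressing an ARE-driven luciferase, compound exposure lasted 23 h at 37 C under 5% CO2. Viable cells are quantified with a protease-based fluorogenic reagent (CellTiter-Fluor) read 1 h after addition.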

Test [2] in a line: Nuclear factor erythroid 2-related factor 2/antioxidant responsive element (Nrf2/ARE) small molecule agonists: luciferase reporter gene qHTS assay in human keratinocytes (AID 1919969). Note: nearly all actives have a fitted effect of over 35% in size. Note: potency is the fitted concentration of half-maximal effect.
Test [3] has as its target Gonadotropin-releasing hormone receptor (Homo sapiens) (UniProt P30968). The test is described as follows: Human gonadotropin-releasing hormone receptor (GnRHR) small molecule agonists, calcium flux assay in GnRHR-HEK293 cells (AID 1920063). Note: nearly all actives have a fitted effect of over 35% in size. In a few lines:
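Intracellular calcium rise is the read-out: engineered human GnRHR HEK293 cells, dye-loaded, are exposed to DMSO-dissolved compounds and fluorescence at Ex/Em 480/540 is tracked for 3 min.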

The nature of test [4]: G protein-coupled receptor (GPCR) small molecule agonists, calcium flux assay: HEK293 wild type cell line counter screen (AID 1920065). A digest of the protocol: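 Fluorescence intensity signals activation. After overnight (18 h) culture and a 1 h calcium dye load at 37 C, compounds are added by pin tool and the plate read at 480/540 nm for 3 min in 1 s steps.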
The nature of test [5]: p53 small molecule agonists, cell-based qHTS assay with human liver microsomes: qHTS cell viability counter screen (AID 1963579). Note: nearly all actives have a fitted effect of over 45% in size. A digest of the protocol:
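HLM-supplemented (0.5 mg/mL final) and NADPH-supplemented (0.5 mg/mL final) p53RE-bla cultures, 4,000 cells per well, were dosed with compounds in DMSO for 16 h at 37 C; luminescent ATP detection (CellTiter-Glo, 30 min, room temperature) quantified surviving cells.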

Test [6] can be described thus: p53 small molecule agonists, cell-based qHTS assay with rat liver microsomes: qHTS cell viability counter screen (AID 1963580). Note: nearly all actives have a fitted effect of over 45% in size. Note: potency is the fitted concentration of half-maximal effect. A digest of the protocol: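 After the beta-lactamase ratio was read, CellTiter-Glo was added to the same wells and luminescence measured at 30 min; cells had been treated 16 h at 37 C with compounds, rat liver microsomes and NADPH (0.5 mg/mL final each).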

A short description of test [7]: p53 small molecule agonists, cell-based qHTS assay: qHTS cell viability counter screen (AID 1963581). Note: nearly all actives have a fitted effect of over 45% in size. In a few lines: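 Luminescence from CellTiter-Glo, reflecting ATP content, serves as the cytotoxicity measure; it is taken after the 2 h reporter substrate step in HCT-116 p53RE-bla cells dosed for 16 h at 37 C.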
The target of test [8] is 5-hydroxytryptamine receptor 2A (Homo sapiens) (UniProt P28223). Kind of test: 5-hydroxytryptamine receptor 2A (HTR2A) small molecule antagonists, cell-based qHTS assay (AID 1963586). Note: nearly all actives have a fitted effect of over 45% in size. In a few lines: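 CHO cells stably expressing human HTR2A were plated for 18 h at 37 C, then loaded with calcium dye for 1 h. Compounds were preincubated 5 min at room temperature before DOI (4 nM solution) was added. Kinetic fluorescence was read for 3 min.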

Test [9] addresses Muscarinic acetylcholine receptor M1 (Homo sapiens) (UniProt P11229). Kind of test: Cholinergic receptor muscarinic 1 (CHRM1) small molecule antagonists, cell-based qHTS assay (AID 1963588). Note: nearly all actives have a fitted effect of over 40% in size. In a few lines:
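Compounds were tested at 15 concentrations in three independent runs. Dye-loaded CHRM1-CHO cells were exposed 5 min at room temperature before stimulation by acetylcholine added at 50nM. Intracellular calcium was read kinetically on FDSS for 3 min.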

The target is the same in test [10]. Kind of test: Cholinergic receptor muscarinic 1 (CHRM1) small molecule agonists, cell-based qHTS assay (AID 1963589). Note: nearly all actives have a fitted effect of over 35% in size. A digest of the protocol:
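Fluorescent calcium dye reports M1 activation in stably transfected CHO cells. Compounds, 15 concentrations, added after 1 h dye loading at 37 C; kinetic reading at 1 sec intervals.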

Test [11] has as its target Beta-2 adrenergic receptor (Homo sapiens) (UniProt P07550). Kind of test: Adrenergic beta2 receptor (ADRB2) small molecule antagonists, cell-based qHTS assay (AID 1963592). Note: series mostly up to about 92 µM; nearly all actives have a fitted effect of over 50% in size. A digest of the protocol:
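Assay format: CHO-ADRB2 cells, 18-20hr seeding at 37C/5% CO2, then compound plus 1nM isoproterenol agonist mix for 0.5hr RT. Homogeneous time-resolved fluorescence cAMP detection after 1hr, expressed as 665/615 nm ratio.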

In test [12] the target is D(2) dopamine receptor (Homo sapiens) (UniProt P14416). Kind of test: Dopamine D2 receptor (DRD2) small molecule agonists, cell-based qHTS assay (AID 1963594). Note: nearly all actives have a fitted effect of over 35% in size. In a few lines: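 HEK293 cells stably expressing human DRD2, pre-treated with PDE inhibitor Ro20-1724 (0.1 mM final) and compound 10 min at room temperature, then stimulated with NKH477 (200nM […]) for 30 min. cAMP read by HTRF (665/620 nm).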

Test [13] has the same target. The test is described as follows: Dopamine D2 receptor (DRD2) small molecule antagonists, cell-based qHTS assay (AID 1963595; active = well fitted inhibition curve with a large enough effect in the signal ratio in the repeat runs, with a control signal flat; the % refers to the signal ratio). In a few lines:
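Antagonist mode in DRD2-HEK293 cells: after compound addition with 0.1 mM Ro20-1724, cells received quinpirole (12 nM) and NKH477 (200 nM) for 30 min at room temperature; HTRF cAMP read after 1 h detection.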

The target of test [14] is 5-hydroxytryptamine receptor 2A (Homo sapiens) (UniProt P28223). The test is described as follows: 5-hydroxytryptamine receptor 2A (HTR2A) small molecule agonists, cell-based qHTS assay (AID 1963587). Note: nearly all actives have a fitted effect of over 30% in size. Note: potency is the fitted concentration of half-maximal effect. A digest of the protocol:
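CHO cells stably expressing human HTR2A, plated 18 h, loaded with calcium dye 1 h at 37 C. Agonist mode: compounds added and intracellular calcium fluorescence recorded kinetically for 2 min at 1 sec intervals.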

Test [15] addresses Beta-2 adrenergic receptor (Homo sapiens) (UniProt P07550). The test is described as follows: Adrenergic beta2 receptor (ADRB2) small molecule agonists, cell-based qHTS assay (AID 1963593).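 Note: CHO cells stably overexpressing human ADRB2.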 A digest of the protocol: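 CHO cells stably over-expressing ADRB2 were plated overnight at 37C, then dosed with compounds plus a stimulation mix containing 100uM IBMX and 25uM Ro-20-1724 for 0.5hr at room temperature. cAMP was measured by HTRF competition, 1hr.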

Test [16] can be described thus: cAMP Responsive Elements (CRE) small molecule agonists, cell-based qHTS assay (AID 1963590). In a few lines: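 Compound exposure lasted 3 h at 37 C/5% CO2 in CRE-bla HEK 293T cells grown in assay medium with 10% dialyzed FBS and 25 mM HEPES. Reporter signal came from LiveBLAzer B/G FRET substrate, 2 h, room temperature.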
Test [17] can be described thus: cAMP Responsive Elements (CRE) small molecule antagonists, cell-based qHTS assay (AID 1963591; active = well fitted inhibition curve with a large enough effect in the signal ratio in the repeat runs, not every such curve was filed as active; the % refers to the signal ratio). In a few lines:
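Stimulation used NKH477 at a final 0.25 uM for 3 h in compound-treated CRE-bla HEK293T cells, seeded 18 h beforehand. Reporter activity was measured with LiveBLAzer B/G FRET substrate after 2 h at room temperature.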

For test [18], the target named is KiSS-1 receptor (Homo sapiens) (UniProt Q969F8). Kind of test: Human kisspeptin (KISS1R) small molecule agonists, calcium flux assay in KISS1R-HEK293 cells (AID 1920064; active = well fitted curve in the direction sought with a large enough effect in the repeat runs; an effect the other way counts as inactive or inconclusive). In a few lines:
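Concentration-response testing used 15 concentrations in triplicate on human KISS1R-expressing HEK293 cells. Calcium-dependent fluorescence (Ex/Em 480/540) was followed kinetically for 3 min after compound transfer.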

Test [19] is described as follows: p53 small molecule agonists, cell-based qHTS assay with rat liver microsomes (AID 1963578). In a few lines:
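Compound in DMSO added to p53RE-bla cells 5 h post-plating; rat microsomes/NADPH 0.5 mg/mL final; 16 h, 37 C; LiveBLAzer 2 h RT.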

Test [20] in a line: p53 small molecule agonists, cell-based qHTS assay (AID 1963582; active = well fitted activation curve with a large enough effect in the signal ratio in the repeat runs, not every such curve was filed as active; the % refers to the signal ratio). A digest of the protocol: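 After plating, p53RE-bla cells sat 5 h in the incubator; compounds or DMSO vehicle were pinned in; a 16 h incubation at 37 C followed; FRET substrate was added and, 2 h later at RT, fluorescence was measured.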

Chain of 5-hydroxytryptamine receptor 2A (Homo sapiens) (P28223 whole entry, looked up): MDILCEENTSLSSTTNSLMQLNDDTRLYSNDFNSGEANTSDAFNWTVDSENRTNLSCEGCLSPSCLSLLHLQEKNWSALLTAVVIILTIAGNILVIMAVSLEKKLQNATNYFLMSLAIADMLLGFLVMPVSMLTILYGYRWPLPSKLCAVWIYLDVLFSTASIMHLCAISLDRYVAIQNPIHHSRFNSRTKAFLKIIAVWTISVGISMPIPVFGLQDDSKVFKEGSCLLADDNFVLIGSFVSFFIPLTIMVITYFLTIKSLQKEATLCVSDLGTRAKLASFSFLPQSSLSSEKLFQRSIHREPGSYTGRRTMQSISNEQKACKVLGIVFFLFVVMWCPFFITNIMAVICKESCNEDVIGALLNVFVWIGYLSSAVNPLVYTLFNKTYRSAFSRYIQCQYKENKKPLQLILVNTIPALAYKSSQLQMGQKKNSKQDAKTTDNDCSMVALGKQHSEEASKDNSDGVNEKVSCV
Chain of KiSS-1 receptor (Homo sapiens) (Q969F8 whole entry, looked up): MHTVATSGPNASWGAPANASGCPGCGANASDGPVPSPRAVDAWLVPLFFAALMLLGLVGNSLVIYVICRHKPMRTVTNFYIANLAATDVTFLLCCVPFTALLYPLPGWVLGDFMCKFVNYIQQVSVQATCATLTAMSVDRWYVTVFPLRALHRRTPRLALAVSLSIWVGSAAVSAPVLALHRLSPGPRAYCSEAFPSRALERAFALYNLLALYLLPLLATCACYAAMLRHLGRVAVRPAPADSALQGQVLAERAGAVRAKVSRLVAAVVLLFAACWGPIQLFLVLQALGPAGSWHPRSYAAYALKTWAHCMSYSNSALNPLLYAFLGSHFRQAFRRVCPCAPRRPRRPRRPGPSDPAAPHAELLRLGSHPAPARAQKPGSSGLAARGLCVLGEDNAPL
Chain of Gonadotropin-releasing hormone receptor (Homo sapiens) (P30968 whole entry, looked up): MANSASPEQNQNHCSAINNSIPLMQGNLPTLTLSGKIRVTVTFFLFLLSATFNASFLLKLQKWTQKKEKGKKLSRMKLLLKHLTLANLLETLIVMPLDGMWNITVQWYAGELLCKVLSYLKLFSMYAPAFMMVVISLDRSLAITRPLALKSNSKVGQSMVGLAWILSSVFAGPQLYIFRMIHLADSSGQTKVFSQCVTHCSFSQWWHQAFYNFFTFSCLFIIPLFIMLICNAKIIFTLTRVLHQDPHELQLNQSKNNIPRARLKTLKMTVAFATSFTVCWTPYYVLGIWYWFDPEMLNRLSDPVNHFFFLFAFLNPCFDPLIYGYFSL
Chain of Beta-2 adrenergic receptor (Homo sapiens) (P07550 whole entry, looked up): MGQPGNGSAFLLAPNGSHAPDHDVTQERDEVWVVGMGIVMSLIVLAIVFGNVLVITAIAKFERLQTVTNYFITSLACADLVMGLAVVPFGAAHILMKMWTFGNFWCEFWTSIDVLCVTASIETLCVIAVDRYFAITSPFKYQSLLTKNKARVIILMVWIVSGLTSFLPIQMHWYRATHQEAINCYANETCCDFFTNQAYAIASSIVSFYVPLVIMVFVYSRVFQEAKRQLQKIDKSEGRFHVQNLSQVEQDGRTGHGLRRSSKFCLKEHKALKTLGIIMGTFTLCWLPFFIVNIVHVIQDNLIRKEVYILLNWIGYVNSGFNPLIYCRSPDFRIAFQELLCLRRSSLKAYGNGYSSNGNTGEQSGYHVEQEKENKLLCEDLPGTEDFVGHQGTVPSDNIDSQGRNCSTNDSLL
Chain of Muscarinic acetylcholine receptor M1 (Homo sapiens) (P11229 whole entry, looked up): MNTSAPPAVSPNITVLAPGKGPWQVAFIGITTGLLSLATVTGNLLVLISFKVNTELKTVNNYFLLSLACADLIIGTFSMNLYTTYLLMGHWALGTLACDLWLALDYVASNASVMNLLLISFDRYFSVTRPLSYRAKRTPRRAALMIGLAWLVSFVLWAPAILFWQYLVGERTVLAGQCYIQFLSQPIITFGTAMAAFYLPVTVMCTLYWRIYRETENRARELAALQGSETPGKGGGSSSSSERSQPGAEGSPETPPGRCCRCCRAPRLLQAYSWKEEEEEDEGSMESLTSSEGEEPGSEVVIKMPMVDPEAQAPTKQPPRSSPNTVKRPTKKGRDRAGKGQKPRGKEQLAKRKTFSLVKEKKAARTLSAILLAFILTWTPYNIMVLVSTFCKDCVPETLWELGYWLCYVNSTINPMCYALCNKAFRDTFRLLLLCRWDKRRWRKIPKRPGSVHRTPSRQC
Chain of D(2) dopamine receptor (Homo sapiens) (P14416 whole entry, looked up): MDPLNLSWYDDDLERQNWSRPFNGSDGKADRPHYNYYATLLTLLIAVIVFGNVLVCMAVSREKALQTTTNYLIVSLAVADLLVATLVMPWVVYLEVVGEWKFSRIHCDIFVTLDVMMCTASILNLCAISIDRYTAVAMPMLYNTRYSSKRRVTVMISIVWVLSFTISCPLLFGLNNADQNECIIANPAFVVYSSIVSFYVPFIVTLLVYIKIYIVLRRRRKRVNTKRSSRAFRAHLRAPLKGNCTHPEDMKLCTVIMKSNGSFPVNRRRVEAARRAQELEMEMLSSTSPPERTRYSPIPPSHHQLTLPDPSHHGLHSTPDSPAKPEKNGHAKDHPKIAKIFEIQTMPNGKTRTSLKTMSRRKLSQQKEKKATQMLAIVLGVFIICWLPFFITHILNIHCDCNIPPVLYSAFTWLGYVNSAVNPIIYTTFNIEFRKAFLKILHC

As to `CCCc1nc(C)c2c(=O)[nH]c(-c3cc(S(=O)(=O)N4CCN(CC)CC4)ccc3OCC)nn12`, the Potency result in [1], in test [2], in test [3], in test [4], in test [5] and in test [6] was “inactive” throughout. For the same compound, the Potency entry in test [7], in test [8], in [9], in test [10], in test [11] and in test [12] was “inactive” each time. Further, in test [13], the Potency entry was “inactive”.

On to `O=C(Nc1cccc(Cl)c1)OCC#CCCl`, for which the Potency in test [1] was 17.2 µM (active); in test [2] it was 12.2 µM (active). Also, the Potency entry in test [3], in test [4], in test [5], in test [6], in test [8] and in test [14] was “inactive” each time. Further, the Potency result in [9], in test [10], in [11], in [15], in test [12] and in [13] was “inactive” throughout.

With `CCOC(=O)CC(=O)c1ccccc1`, the Potency result in test [1], in test [2], in test [3], in test [4], in test [5] and in test [7] was “inactive” each time. Further, the Potency result in [14], in test [9], in test [10], in [11], in test [15] and in test [12] was “inactive” in each case. Further, the Potency result in [13] was “inactive”.

As for `NC(N)=NS(=O)(=O)c1ccc(N)cc1`, the Potency result in test [1], in test [2], in test [3], in [4], in test [5] and in test [6] was “inactive” throughout. Besides, the Potency result in test [7], in test [14], in test [9], in test [10], in test [16] and in test [17] was “inactive” throughout. Further, the Potency entry in [11] and in test [12] was “inactive” each time.

Turning to `Cc1cc(O)c(C(C)C)cc1Cl`, the Potency entry in test [1], in [2], in test [18], in [4], in test [19] and in test [5] was “inactive” each time. In addition, the Potency result in test [6], in [7], in test [20], in [8], in test [14] and in test [9] was “inactive” each time. Further, the Potency entry in test [10], in [16], in test [15], in test [12] and in test [13] was “inactive” each time.

For the compound `CC(C)(CO)C(O)C(=O)NCCCO` (stereo not given), the Potency entry in [1], in test [2], in [3], in [4], in [6] and in test [7] was “inactive” throughout. For the same compound, the Potency entry in test [16], in test [17], in test [11], in test [12] and in [13] was “inactive” in each case.

Take `C[C@H](CCC(=O)O)[C@H]1CC[C@H]2[C@@H]3CC[C@@H]4C[C@H](O)CC[C@]4(C)[C@H]3C[C@H](O)[C@]12C`: the Potency entry in test [1], in [2], in test [18], in test [4], in test [19] and in [5] was “inactive” in each case. Further, the Potency result in test [6], in test [7], in test [20], in [8], in test [14] and in test [11] was “inactive” throughout. The Potency result in test [12] and in [13] was “inactive” each time.

As to `CC(C)(C)c1ccc(OC2CCCCC2O)cc1` (stereo not given), the Potency entry in [1], in test [18], in test [4], in [19], in [5] and in [7] was “inactive” in each case. The Potency entry in test [9], in test [17], in test [12] and in [13] was “inactive” each time. Also, the Potency in test [2] is 38.6 µM (active); in [6], 1.62 µM (active); in [14], 43.6 µM (active).

For `CN(C)C(=O)COC(=O)Cc1ccc(OC(=O)c2ccc(N=C(N)N)cc2)cc1`, the Potency result in [1], in test [2], in [3], in [4], in test [5] and in [6] was “inactive” each time. Further, the Potency result in test [7], in test [8], in [14], in test [9], in test [10] and in test [17] was “inactive” in each case. Further, the Potency result in [11], in test [15], in [12] and in test [13] was “inactive” each time.
